# Records with an inconclusive call do not appear. The source made the active and inactive calls. Calls come from the whole dose curve; as a rule, active = well fitted inhibition curve with a large enough effect; inconclusive = small, poorly fitted or top-dose-only effect; inactive = no such curve, though single readings can be large or run the other way.
# Experiment: qHTS for Inhibitors of the Aldehyde Dehydrogenase Family (ALDH1A2, ALDH1A3, ALDH2, ALDH3A1) (AID 2061307); note: nearly all actives have a fitted effect of over 50% in size; for Potency: test system not described further here
# Details: ALDH inhibition qHTS; series mostly up to 50.3 µM; activity change, negative = inhibition: at the top concentration
# % is set by controls: 0 for no effect and ±100 for the full control effect; potency is the fitted concentration of half-maximal effect.
Structure (SMILES),"activity change, negative = inhibition",Potency
O=C(Nc1ccncc1)c1cccs1,-78.7% (inactive),
O=C(N/N=C/c1ccc(Sc2ccccn2)o1)c1cccc(F)c1,,15.9 µM (active)
COc1ccc(-n2ccc(CNc3cccc(F)c3C#N)n2)cc1,-28.1% [at 34.4 µM] (inactive),
CN(C)c1ccc(C(=O)Nc2nnc(C3=COCCO3)o2)cc1,-2% (inactive),
CCOCCNC(=O)N1CCN(c2nc(C)cs2)CC1,,14.1 µM (active)
CCOc1ccccc1NC(=O)c1nn(-c2ccc(OC)cc2)c(=O)c2c1c1ccccc1n2C,-4.51% [at 34.4 µM] (inactive),
Cc1ccccc1CN1CCN(Cc2ccc3ccccc3n2)CC1CCO (stereo not drawn),,3.18 µM (active)
COc1ccccc1CNc1ccc(N2CCCCC2)cc1,,2.52 µM (active)
Brc1ccc(CN2CCC(N(CCc3ccccc3)Cc3ccccc3)CC2)cc1,-13.6% (inactive),
O=C(c1cc(-c2ccccc2Cl)nc2ccccc12)N1CCN(c2ccccc2O)CC1,-26.1% (inactive),
Cc1ccc2nc(Nc3ccc(C(=O)O)cc3)[nH]c2c1,,12 µM (active)
O=C(O)c1cccc(S(=O)(=O)N2CCC(n3nnc4cc(C(F)(F)F)ccc43)CC2)c1,-11.3% (inactive),
NC(=O)c1ccc(NC(=O)c2cnn(-c3ccccc3)n2)cc1,-44.7% [at 34.4 µM] (inactive),
Cc1cccc(Nc2nc(-c3ccccc3)c3cc(Cl)ccc3n2)c1,,12.6 µM (active)
COc1ccc(F)cc1NC(=O)Cc1csc(-c2ccccc2Cl)n1,-58.1% [at 34.4 µM] (inactive),
CCOc1ccc(NC(=O)CSCC(=O)Nc2ccc(C)cc2)cc1,-9.3% (inactive),
Cc1ccc2c(=O)cc(C(=O)Nc3cccc(C(F)(F)F)c3)oc2c1C,-11.4% [at 34.4 µM] (inactive),
Cc1ccc(C)n1-c1sccc1C#N,,7.12 µM (active)
COc1ccc(C2CC(=O)Nc3nc(N4CCCCC4)sc32)c(OC)c1 (stereo not drawn),-5.83% (inactive),

Structure (SMILES),"activity change, negative = inhibition",Potency
O=C(Nc1nnc(C(F)(F)F)s1)c1ccc(Cl)cc1,-7.53% (inactive),
COc1ccc(-c2cc(C(=O)Nc3ccc(C(N)=O)cc3F)sc2C)cc1,0% [at 34.4 µM] (inactive),
CCOc1ccc(C(=O)NCc2nc(-c3ccc(Cl)cc3)no2)cc1OCC,-0.628% [at 34.4 µM] (inactive),
O=C(N/N=C/c1ccco1)c1cccc(F)c1,-24.2% (inactive),
N#Cc1ccc(NC(=O)Cc2csc3nc(-c4ccccc4)cn23)cc1,,18.2 µM (active)
Cc1ccc(NC(=O)Cc2c(C)nn(C)c2C)cc1F,,10 µM (active)
Nc1nc(NCc2ccccc2)c2ccccc2n1,,10 µM (active)
CN(C)CCCN1c2ccc([N+](=O)[O-])cc2CCc2cc([N+](=O)[O-])ccc21,-85.5% (inactive),
COc1cccc(-c2cnc(N3CCC(C(N)=O)CC3)s2)c1,-14.1% (inactive),
Cc1csc2c1c(=O)n(O)c(=O)n2Cc1ccccc1,-27.1% (inactive),
O=c1cc(N2CCNCC2)nc2sc(-c3cccc(-c4ccsc4)c3)nn12,,6.31 µM (active)
COc1ccc(/C=C/c2onc(C)c2S(=O)(=O)N2CCC(C(=O)N3CCc4ccccc4C3)CC2)cc1,-15% (inactive),
c1cc(NC2CNC2)nc(-c2cnc3ccccn23)c1,9.03% (inactive),
O=C(NC1CCCc2c1cnn2-c1ccc(OCCOCCOCCNCCc2cn(-c3cc4ccc(O)cc4oc3=O)nn2)cc1)c1ccccn1 (stereo not drawn),-28.5% (inactive),
COc1ccc(-n2cc(-c3ccc4c(c3)OCO4)n(CC(=O)Nc3cccc(C)c3)c2=O)cc1,-5.8% [at 34.4 µM] (inactive),
O=C(c1ccc(Cl)cc1)c1no[n+]([O-])c1C(=O)c1ccc(Cl)cc1,,7.98 µM (active)
O=Cc1ccc(N2Cc3ccccc3C2)cc1,-6.79% [at 34.4 µM] (inactive),
O=C(N/N=C/c1ccc(Sc2ccccn2)s1)c1cccc(F)c1,,15.9 µM (active)
CC(=O)c1cccc(NC(=O)c2noc3c2CSc2ccccc2-3)c1,-16% [at 34.4 µM] (inactive),
